Sampled rows, rich in hits. Any-hit rate of the full collection: about 3.5%.
FBW7 act = FBW7 E3 ligase activators, primary screen, biochemical, AlphaScreen, human; normalized activity (activation), % at 26.1 µM; AlphaScreen FBW7–phospho-cyclin E peptide binding, activator screen; AID 1259310, 2017; 650,000 tested, 0.13% active; F-box/WD repeat-containing protein 7 (Homo sapiens), Q969H0; in the data active = normalized activity above about 1.9%;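 note: purified mutant Fbw7 with reduced substrate affinity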
GPR151 activ = activators of human GPR151, primary screen, cell-based, PathHunter beta-arrestin, luminescence; activation, % at 11.2 µM; PathHunter beta-arrestin GPR151 cells; 650,000 tested, 1% active; G-protein coupled receptor 151 (Homo sapiens), Q8TDV0; AID 1508602, 2020; in the data active = activation above about 4.9%;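 note: 0% = median of compound wells and 100% = cells with positive control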
MITF inh = MITF inhibitors, primary screen, biochemical, AlphaScreen, human; AID 1259374, 2018; 650,000 tested, 0.91% active; AlphaScreen MITF homodimerization, bead proximity signal; inhibition, % at 2.6 µM; Microphthalmia-associated transcription factor (Homo sapiens), O75030; in the data active = inhibition above about 50%;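 note: 0% = vehicle wells with protein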
TEAD-YAP inh = TEAD-YAP interaction inhibition, primary screen, TEAD-YAP interaction inhibitor project, luminescence, HEK-TIYL cells | inhibition, % at 9.12 µM | TEAD-Gal4/YAP UAS-luciferase luminescence | 640,000 tested, 1.4% active; in the data active = inhibition above about 32%;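 note: 0% = median of test compound wells and 100% = reference inhibitor wells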
GPR151 conf act = GPR151 activators, triplicate retest, confirmation, cell-based, PathHunter beta-arrestin, luminescence. shares compounds with GPR151 activ. 6,700 tested, under 10 active. activation, % at 11.2 µM. GPR151 PathHunter beta-arrestin cells, 90 min; % of EA-reagent control over plate median;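 active = mean percent activation across replicates above the confirmation screen cutoff of 4.91%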
GPR119 ag = GPR119 activators in beta-arrestin cells, counter-screen for GPR151 activator project, cell-based, PathHunter beta-arrestin, luminescence, triplicate; shares compounds with GPR151 activ; 90 min; 0 = compound-well median, 100 = enzyme-acceptor control; activation, % at 11.2 µM; 6,700 tested, 0.3% active; AID 1508611, 2020;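 active = mean percent activation in the counterscreen above 29.09%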;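 note: counterscreen on off-target GPR119 to flag nonselective hits from the GPR151 activator screen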
Target sequence (Q8TDV5 whole entry, looked up): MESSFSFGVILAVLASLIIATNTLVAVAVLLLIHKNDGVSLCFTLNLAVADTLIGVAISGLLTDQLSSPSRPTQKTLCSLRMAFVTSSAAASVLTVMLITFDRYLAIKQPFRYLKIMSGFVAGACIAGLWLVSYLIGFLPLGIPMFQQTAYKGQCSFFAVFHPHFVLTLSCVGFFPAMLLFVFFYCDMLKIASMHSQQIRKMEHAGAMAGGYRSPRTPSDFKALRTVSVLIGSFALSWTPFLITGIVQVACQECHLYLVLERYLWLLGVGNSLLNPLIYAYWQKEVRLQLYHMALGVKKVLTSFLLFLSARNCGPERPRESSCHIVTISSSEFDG
* marks the source's active call; other numbers are inactive results.

What do the screens show for `CCOc1cc(/C=N/Nc2ccccn2)ccc1OCc1ccc(C(=O)OC)o1`?
FBW7 act: 0.0; GPR151 activ: 5.4*; MITF inh: -7.8; TEAD-YAP inh: -1.2; GPR151 conf act: -0.5; GPR119 ag: -1.4

How did COc1ccc(CNC(=O)CSc2nnc(NC(=O)c3ccccc3Cl)s2)cc1 do in these assays?
FBW7 act: -0.1; GPR151 activ: 6.3*; MITF inh: -4.1; TEAD-YAP inh: -26.4; GPR151 conf act: 0.6; GPR119 ag: -3.5

What do the screens show for `CCOC(=O)CNC(=O)c1ccc(OC)c(I)c1`?
FBW7 act: 0.1; GPR151 activ: 2.3; MITF inh: 13.1; TEAD-YAP inh: -19.8

How did Clc1ccc(-c2cn3ccccc3n2)cc1 do in these assays?
FBW7 act: 0.0; GPR151 activ: -7.9; MITF inh: -3.4; TEAD-YAP inh: -10.6

Results for CC1(C)c2ccccc2N(CC(=O)NCc2ccc(Cl)cc2)C12C=Cc1cc([N+](=O)[O-])ccc1O2 (stereo not drawn) ?
FBW7 act: -0.1; GPR151 activ: 6.3*; MITF inh: 10.3; TEAD-YAP inh: -5.5; GPR151 conf act: -1.0; GPR119 ag: -4.4

How did COc1ccccc1N1CCN(C2CCCN(C(=O)C3(C(N)=O)CC3)C2)CC1 (stereo not drawn) do in these assays?
FBW7 act: -0.1; GPR151 activ: 5.6*; MITF inh: 2.8; TEAD-YAP inh: -6.5; GPR151 conf act: 0.0; GPR119 ag: 3.8

What do the screens show for `CCc1ccc(OCCCC(=O)NCc2ccco2)cc1`?
FBW7 act: -0.1; GPR151 activ: 6.6*; MITF inh: 2.3; TEAD-YAP inh: -7.0; GPR151 conf act: 0.2; GPR119 ag: 7.8

How did CCOc1ccc(N(C(C)C(=O)Nc2ccccc2OC)S(C)(=O)=O)cc1 (stereo not drawn) do in these assays?
FBW7 act: 0.4; GPR151 activ: -0.8; MITF inh: 0.7; TEAD-YAP inh: 17.1

How did CCOC(=O)CSc1nc2cc(C(=O)OCC)ccc2c(=O)n1Cc1ccccc1 do in these assays?
FBW7 act: 0.4; GPR151 activ: -0.7; MITF inh: -10.9; TEAD-YAP inh: 3.7

What do the screens show for `COC(=O)[C@@H]1CC[C@H](C)[C@@H](c2ccc(C)cc2)N1C(=O)c1ccc(/C=N/OC[C@@H](O)[C@H]2O[C@@H]3OC(C)(C)O[C@@H]3[C@H]2O)cc1`?
FBW7 act: -0.1; GPR151 activ: 6.7*; MITF inh: -2.7; GPR151 conf act: 0.6; GPR119 ag: 10.6

What do the screens show for `O=C(c1c(F)cccc1Cl)N(c1ccc(F)cc1)C1C=CS(=O)(=O)C1` (stereo not drawn)?
FBW7 act: 0.0; GPR151 activ: 7.2*; MITF inh: 1.0; TEAD-YAP inh: 5.4; GPR151 conf act: -0.1; GPR119 ag: 6.2

How did CNCCOc1cccc(OC(C)C)c1 do in these assays?
FBW7 act: 0.0; GPR151 activ: 4.9*; MITF inh: 34.2; TEAD-YAP inh: -8.9; GPR151 conf act: 0.1; GPR119 ag: -1.0

What do the screens show for `Cc1ccc(-n2ncc3c(=O)n(CC(=O)Nc4cccc5ccccc45)cnc32)cc1C`?
FBW7 act: 0.1; GPR151 activ: 6.7*; MITF inh: -7.0; TEAD-YAP inh: 5.2; GPR151 conf act: -0.2; GPR119 ag: 10.6

How did CCc1c(C)nc2cc(-c3ccc(OC)c(OC)c3)nn2c1NCCO do in these assays?
FBW7 act: -0.1; GPR151 activ: 0.0; MITF inh: -2.4; TEAD-YAP inh: -28.9

Results for CC1=CCC2C(=O)N(c3ccccc3C)C(=O)C2C1 (stereo not drawn) ?
FBW7 act: 0.5; GPR151 activ: -1.1; MITF inh: 8.3; TEAD-YAP inh: 7.8

What do the screens show for `Cc1ccc(CN2CCc3nnc(CNC(=O)c4ccccn4)n3CC2)cc1`?
FBW7 act: 0.0; GPR151 activ: -0.9; MITF inh: 7.6; TEAD-YAP inh: 11.3

Results for Cc1cc(C)cc(NC(=O)NC2CCNCC2)c1 ?
FBW7 act: 0.0; GPR151 activ: 8.2*; MITF inh: 1.9; TEAD-YAP inh: -0.9; GPR151 conf act: -0.1; GPR119 ag: -3.3

Results for COCCCNc1c2c(nc3nnnn13)CCCC2 ?
FBW7 act: 0.1; GPR151 activ: 6.1*; MITF inh: 5.1; TEAD-YAP inh: 4.5; GPR151 conf act: 0.3; GPR119 ag: -1.6

How did O=[N+]([O-])c1cccc(CNc2cccc(F)c2)c1 do in these assays?
FBW7 act: 0.1; GPR151 activ: 10.6*; MITF inh: 5.8; TEAD-YAP inh: 5.5; GPR151 conf act: 1.3; GPR119 ag: 3.2

What do the screens show for `CCOC(=O)C1CCCN(Cn2ncc3cc([N+](=O)[O-])ccc32)C1` (stereo not drawn)?
FBW7 act: 0.3; GPR151 activ: 0.4; MITF inh: -4.5; TEAD-YAP inh: 0.1

Results for CCc1ccc(OCC(=O)Nc2ccc(C(=O)OCCOC)cc2)cc1 ?
FBW7 act: 0.2; GPR151 activ: -0.7; MITF inh: 14.2; TEAD-YAP inh: 6.0

How did c1ccc2c(c1)OC[C@H](c1nc3ccc(-c4ccncc4)cc3[nH]1)O2 do in these assays?
FBW7 act: 0.0; GPR151 activ: -0.3; MITF inh: 17.5; TEAD-YAP inh: -30.6

How did CN1CCN(CC(=O)NCc2ccc(F)cc2)CC1 do in these assays?
FBW7 act: -0.1; GPR151 activ: 0.8; MITF inh: 21.4; TEAD-YAP inh: -4.9

How did COc1cccc2cc(S(=O)(=O)c3ccccc3)c(=O)oc12 do in these assays?
FBW7 act: 0.6; GPR151 activ: -0.4; MITF inh: 8.3; TEAD-YAP inh: 19.4

Results for COc1ccc(CNC(=O)CNC(=S)N(Cc2ccccc2)Cc2ccc(C)o2)cc1 ?
FBW7 act: -0.1; GPR151 activ: -0.9; MITF inh: -3.6; TEAD-YAP inh: -7.7

How did COC(=O)C(Sc1c(O)cc(C)oc1=O)(C(F)(F)F)C(F)(F)F do in these assays?
FBW7 act: -1.3; GPR151 activ: -0.2; MITF inh: 5.4; TEAD-YAP inh: -9.9

Results for CN(C)CCNC(=O)C(=O)Nc1ccccc1 ?
FBW7 act: 0.1; GPR151 activ: 8.4*; MITF inh: 8.4; TEAD-YAP inh: -16.5; GPR151 conf act: -0.5; GPR119 ag: -16.3

What do the screens show for `CCC1CN(CCNC(=O)CC2CCCC2)Cc2cc(OC)ccc2O1` (stereo not drawn)?
FBW7 act: -0.1; GPR151 activ: 6.9*; MITF inh: -3.8; TEAD-YAP inh: 5.9; GPR151 conf act: 2.0; GPR119 ag: 4.8

Results for N#CC1=C(N)C(C#N)(C#N)C(c2cccc(F)c2F)C2CN(Cc3ccccc3)CC=C12 (stereo not drawn) ?
FBW7 act: 0.1; GPR151 activ: -0.4; MITF inh: 2.9; TEAD-YAP inh: 4.9

What do the screens show for `COc1ccc(N(NC(=O)C(c2ccc(C)cc2)(c2ccc(C)cc2)c2ccc(OC)cc2)C(=O)c2ccccc2)cc1`?
FBW7 act: 0.0; GPR151 activ: -0.9; MITF inh: 4.5; TEAD-YAP inh: 2.4

Screens (PubChem BioAssay)
